Results on 40 molecules are retold here after PubChem BioAssay (NCI).

This is part of a sample that, as a whole, favours compounds with a hit. Of some 83,000 tested, about 20% had one in any assay.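 Note: values are percent growth. 100 is the growth of untreated cells, values between 100 and 0 indicate rising inhibition; between -100 and 0 indicates cell death.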 Calls of active or inactive are those of the source. Rule for the calls: active = growth percent below 10; inactive = the rest.

For the experiment, the system named is HL-60(TB) leukemia. Briefly: NCI-60 one-dose screen, 48 h (100 = growth as untreated, 0 = no growth, -100 = all killed). Particulars: 10 µM unless noted.
Regarding `O=C1c2cccc3cccc(c23)C(=O)N1CCCCN1CCN(CCCCOc2ccc(-c3nc4ccc(N5CCOCC5)cc4[nH]3)cc2)CC1`, the growth was 92.6% (inactive).

Turning to `CCOC(=O)c1c(C)cc(=O)oc1C`, the growth is 105% (inactive).

Take `COc1ccc(-c2csc(NC(=O)Nc3nc(-c4ccc(OC)cc4)cs3)n2)cc1`: the growth is 80.6% (inactive).

As to `CC1CCN(CCOc2ccc(CNc3ccc4nc(CCC5CCCCC5)[nH]c4c3)cc2)CC1`, the growth is 5.83% (active).

For the molecule `Cc1ccc(NC(=O)N[C@@H](Cc2cc(F)cc(F)c2)C(=O)N[C@@H]2C(=O)N3CCC[C@H]3C(=O)N3CCCC[C@H]3C(=O)N[C@@H](C)C(=O)N3C[C@H](C)C[C@H]3C(=O)O[C@H]2C)cc1`, the growth is 11.6% (inactive).

As to `C=C1c2c(Cl)ccc(O)c2C(O)=C2C(=O)[C@]3(O)C(O)=C(C(N)=O)C(=O)[C@@H](N(C)C)[C@@H]3[C@@H](O)[C@H]12`, the growth was -24.8% (active).

In the case of `CN1CCN(c2ccc(C(=O)Nc3n[nH]c4ccc(Cc5cc(F)cc(F)c5)cc34)c(NC3CCOCC3)c2)CC1`, the growth was -57.1% (active).

As to `CN1CCC(OC2c3ccccc3CCc3ccccc32)CC1`, the growth is 99.1% (inactive).

As for `COc1ccc2[nH]c(-c3ccccc3)c(/C=C(\C#N)S(=O)(=O)c3ccccc3)c2c1`, the growth was 1.53% (active).

As to `CCSc1ccc2c(c1)N(CCCN1CCN(C)CC1)c1ccccc1S2`, the growth is 37.1% (inactive).

With `COc1ccc(-c2nnc(-c3ccc4c(c3)nc(-c3ccccc3)n4C3CCCCC3)o2)cc1`, the growth was 17.2% (inactive).

As for `c1ccc(-c2cn(-c3ccccc3)c(-c3ccccc3)n2)cc1`, the growth is 40.3% (inactive).

Regarding `CCOC(=O)NC(=S)n1oc(=O)c2ccccc21`, the growth is 104% (inactive).

Regarding `COC(=O)c1c2c(c(C)[n+]([O-])c1C)C(=O)C(NCc1ccc(F)c(Cl)c1)=CC2=O`, the growth is -54.6% (active).

As for `Cc1ccc(-n2nnnc2N)c(C)c1`, the growth was 117% (inactive).

`COc1ccc(C[C@H](N)C(=O)N[C@@H]2[C@@H](CO)OC(n3cnc4c(N(C)C)ncnc43)[C@@H]2O)cc1` (stereo not given in full): the growth is -29.9% (active).

As for `CN1CCN(CCCNC(=O)c2c3c(n4ccccc24)C(=O)c2ncccc2C3=O)CC1`, the growth was -25.4% (active).

As to `O=C1/C(=C/c2ccc([N+](=O)[O-])s2)Oc2ccc(Br)cc21`, the growth was -22.3% (active).

For `CO[C@H]1/C=C/O[C@@]2(C)Oc3c(C)c(O)c4c(O)c(c5c(nc6cc(C)ccn65)c4c3C2=O)NC(=O)/C(C)=C\C=C\[C@H](C)[C@H](O)[C@@H](C)C(O)[C@@H](C)[C@H](OC(C)=O)[C@@H]1C` (stereo not given in full), the growth was 102% (inactive).

Consider `O=C(Nc1cccc2c1C(=O)c1cccc(NC(=O)c3ccc(C(=O)Nc4cccc5c4C(=O)c4cccc(NC(=O)c6ccccc6)c4C5=O)cc3)c1C2=O)c1ccccc1`, for which the growth was 83.4% (inactive).

With `Clc1ccc(-c2nc(-c3c[nH]c4ncccc34)cs2)cc1`, the growth was 87.4% [100 µM] (inactive).

For the molecule `O=C1C(N2CCOCC2)=Cc2cccc3cccc1c23`, the growth was -26% (active).

For the molecule `CN(C)c1ccc(N=Nc2ccc(Br)cn2)c(O)c1`, the growth is -41.4% (active).

Regarding `COc1ccc(OC)c([N+](=O)[O-])c1C(=O)CNC(C)=O`, the growth is 104% (inactive).

Turning to `C[N+](C)(C)C(=O)c1ccccc1`, the growth is 125% (inactive).

Consider `COc1ccccc1/C=C1\Oc2cc(OCCN3CCC(Cc4ccccc4)CC3)ccc2C1=O`, for which the growth was 97.1% (inactive).

In the case of `CC(=O)c1c(C)nc(SCC(=O)Nc2cccc(O)c2)n1-c1ccc(Cl)cc1`, the growth is 88.3% (inactive).

For the molecule `CS(=O)(=O)c1ccc(-c2cnc3ccc(-c4cccc(S(C)(=O)=O)c4)nn23)cc1`, the growth was 16.6% (inactive).

With `NC(=O)c1cccc(-n2ccc3cc(NC(=O)Nc4ccc(Cl)c(Cl)c4)ccc32)n1`, the growth was 102% (inactive).

Turning to `COc1ccc(C(=O)c2ccc(C)cc2)c(OC)c1OC`, the growth was 93.4% (inactive).

Consider `COc1ccc(C2C3(C#N)C(N)=NC(=C(C#N)C#N)C23C#N)cc1OC` (stereo not given), for which the growth was 107% (inactive).

As to `Cc1c(Cl)ccc2c(C(=O)Cl)cc(-c3ccccc3)nc12`, the growth was 88.9% (inactive).

Regarding `CCOC(=O)CSc1nc2ccccc2c(=O)n1Cc1ccc(S(N)(=O)=O)cc1`, the growth was 100% (inactive).

As to `c1ccc2c(c1)nc(-n1ccnc1)c1nc3ccccc3n12`, the growth was 101% (inactive).

Regarding `CCCCn1c(=O)c(-c2cc(-c3ccc(Cl)cc3)nc(-c3ccc(Cl)cc3)c2)cc2cc(C)ccc21`, the growth is 100% (inactive).

In the case of `COc1ccc(C2C=C(c3ccc(N)cc3)N=C3SC=CN32)cc1OC` (stereo not given), the growth was 105% (inactive).

For `NCCNc1nc2ccccc2c2c(=O)c3cccc(F)c3sc12`, the growth was 53% (inactive).

Take `C[C@H]1OC(=O)/C=C/[C@@H](O)[C@@H](O)CCCCCCCC[C@@H]1O`: the growth was 99.6% (inactive).

In the case of `Fc1ccc(C(c2ccc(F)cc2)C(Cl)Cl)cc1`, the growth is 85.7% (inactive).

Take `CC12O[C@H](C[C@@H](OC(=O)c3ccccc3)[C@H]1O)n1c3ccccc3c3c4c(c5c6ccccc6n2c5c31)C(=O)NC4=O`: the growth is 96.9% (inactive).
